# Hits are enriched below; roughly 0.9% of the tested compounds scored in any of these assays.
# SRC1 TRFRET art = flags TR-FRET format artefacts in PPARgamma SRC-1 recruitment agonist screen; 99,000 tested, 0.34% active; TR-FRET ratio at 8 µM; TR-FRET detection artefact counter-screen, emission ratio; stronger effect = higher value; in the data active = TR-FRET ratio above about 2300
# SRC2 TRFRET art = counter-screen for PPARgamma SRC-2 recruitment agonists: TR-FRET artefact. stronger effect = higher value. TR-FRET ratio at 8 µM. 200,000 tested, 0.4% active
# PPARg SRC2 recr = PPARgamma-driven SRC-2 recruitment agonism; activation, % at 8 µM; 200,000 tested, 0.34% active; P37231; PPARgamma LBD-SRC-2 recruitment, biochemical; in the data active = activation above about 22%;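 also: 0% = vehicle and 100% = reference agonist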
# Target sequence (P37231 whole entry, looked up, the tested form may be a part): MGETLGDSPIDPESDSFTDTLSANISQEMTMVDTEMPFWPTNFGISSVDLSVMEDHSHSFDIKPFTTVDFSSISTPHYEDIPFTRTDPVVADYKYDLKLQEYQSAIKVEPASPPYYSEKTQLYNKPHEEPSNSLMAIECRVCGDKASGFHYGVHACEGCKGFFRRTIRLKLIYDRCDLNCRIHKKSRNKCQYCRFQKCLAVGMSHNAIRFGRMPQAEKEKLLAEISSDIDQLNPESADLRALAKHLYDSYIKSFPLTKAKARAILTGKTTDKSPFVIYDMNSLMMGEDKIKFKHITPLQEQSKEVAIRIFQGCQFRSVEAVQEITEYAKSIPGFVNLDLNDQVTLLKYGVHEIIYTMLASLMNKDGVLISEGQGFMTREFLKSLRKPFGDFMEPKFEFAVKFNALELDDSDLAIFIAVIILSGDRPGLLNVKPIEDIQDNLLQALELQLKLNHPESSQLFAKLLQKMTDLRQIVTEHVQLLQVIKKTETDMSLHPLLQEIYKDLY
# PPARg SRC3 recr = promotes SRC-3 coactivator recruitment by human PPARgamma | P37231 | biochemical PPARgamma/SRC-3 coactivator recruitment assay | activation, % at 8 µM | 200,000 tested, 0.26% active; in the data active = activation above about 23%;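 also: 0% = DMSO and 100% = reference agonist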
# PPARg SRC1 recr = PPARgamma-driven SRC-1 recruitment agonism. P37231. PPARgamma-SRC-1 coactivator recruitment biochemical assay. activation, % at 8 µM. 200,000 tested, 0.41% active; in the data active = activation above about 19%;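 also: 0% = DMSO and 100% = reference agonist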
# SRC3 TRFRET art = TR-FRET artefact, counter-screen to PPARgamma/SRC-3 agonist assay | TR-FRET ratio at 8 µM | 99,000 tested, 0.39% active | PPARgamma/SRC-3 format; stronger effect = higher value
# * hit, by the source's call; x = not tested or not shown. Rule as the data show it, unless noted: active = TR-FRET ratio above about 2000; inactive = the rest.
SMILES,SRC1 TRFRET art,SRC2 TRFRET art,PPARg SRC2 recr,PPARg SRC3 recr,PPARg SRC1 recr,SRC3 TRFRET art
Cc1nn(CCc2nc(-c3ccco3)cs2)c2[nH]c(=O)cc(C(F)(F)F)c12,1614,1605,8.5,-1.2,9.0,2055*
Cc1cc(C(=O)CSc2nn3c(=O)c(C(C)(C)C)nnc3s2)c(C)n1-c1ccc(F)cc1,x,2070*,12.6,21.6,9.0,x
N#C/C(=C\c1ccc(N2CCOCC2)c([N+](=O)[O-])c1)c1nc2ccccc2[nH]1,1558,1476,-0.6,0.2,-5.3,1599
Cc1csc(NC(=O)CS(=O)(=O)Cc2ccccc2)n1,1725,1562,6.3,1.9,6.4,1666
CC(C)(C)NC(=O)CSc1nc(O)cc(=O)n1-c1ccccc1F,x,1528,-2.4,28.6*,0.0,x
CC(=O)NN1C(=O)/C(=C\c2ccc(Cl)cc2)SC1=S,1991,1658,4.8,0.5,12.4,1680
COc1ccc(-c2ccc(SCC(=O)c3cccs3)nn2)cc1,2310,1638,13.6,4.1,-6.1,2137*
CC(C)(C)c1ccc(CN2N=C(/C=C/c3ccccc3)CCC2=O)cc1,1900,1572,1.0,0.3,1.3,1439
Nc1ccc2oc(-c3ccc4nc[nH]c4c3)nc2c1,x,1494,0.7,3.3,-4.2,x
CCCCOC(=O)N/N=C/C=C/c1ccccc1,2344*,1669,-0.9,5.8,10.9,1739
COC(=O)c1c(NC(=S)Nc2ccc(C(=O)N3CCOCC3)cc2)sc2c1CCC2,2132,1929,13.3,9.2,17.8,2231*
CCCSc1ncnc2c1oc1ccccc12,x,1525,1.9,4.1,7.0,x
CSc1ccccc1NC(=O)Cn1c(-c2cscn2)nc2ccccc21,x,1477,1.1,2.9,24.3*,x
Cn1cc(CN2C[C@]3(C)C[C@H]2CC(C)(C)C3)c(-c2ccc3c(c2)OCCO3)n1,1887,1431,9.0,-0.1,2.3,1587
CC(C)OC(=O)/C(C#N)=C/c1c[nH]c2ccccc12,1758,1662,7.6,1.1,2.2,1523
COc1cccc(NC(=O)c2cccc(C)c2[N+](=O)[O-])c1,1749,1727,3.0,-4.9,4.3,1635
CC(NC(=O)COC(=O)CC(c1ccccc1)c1ccccc1)c1ccccc1 (configuration not stated),1761,1511,6.5,1.7,5.5,1437
O=C(CSc1nc2ccccc2s1)Nc1cc(S(=O)(=O)N2CCOCC2)ccc1Cl,1864,1577,12.0,7.0,6.2,2069*
CCOCCn1c(=NC(=O)c2cc(Cl)sc2Cl)sc2cc(S(N)(=O)=O)ccc21,1763,1600,-2.3,29.5*,6.7,4758*
NC(N)=N/N=C/c1ccc(Br)cc1,1941,1681,-0.5,5.4,10.3,1566
CCOC(=O)N1CCC(N2CCCC(CO)(Cc3ccccc3C)C2)CC1 (configuration not stated),1754,1526,-7.9,1.3,-6.1,1582
CCOC(=O)C(/C(C)=N/NC(=O)C1CC1c1ccccc1)C(C)C (configuration not stated),1613,1643,-6.2,-0.9,2.1,1461
COC(=O)CNC(c1ccccc1Cl)c1cc(Br)ccc1NS(=O)(=O)c1ccc(C)cc1 (configuration not stated),1697,1457,0.8,5.1,12.3,1762
Cc1nc2ccccc2nc1OCC(=O)NCC(F)(F)F,2331*,1705,4.8,1.1,3.8,1862
C=CCN(c1ccccc1Cl)S(=O)(=O)c1cccc(C(=O)NCCc2ccc(OC)cc2)c1,1665,1571,6.4,4.3,0.6,1334
SMILES,SRC1 TRFRET art,SRC2 TRFRET art,PPARg SRC2 recr,PPARg SRC3 recr,PPARg SRC1 recr,SRC3 TRFRET art
CN1CCC(N(C)C(=S)NC(=O)c2cc(-c3cccc(Br)c3)nc3ccccc23)CC1,2128,1696,6.2,2.2,17.8,1719
CCOc1ccc(NC(=S)N(CC)Cc2ccccc2)cc1,1871,1719,3.5,0.0,5.5,1722
Cc1cnc(N)c2c(=O)oc3ccccc3c12,x,2018*,4.8,6.9,0.8,x
CC(C)C(C)(C#N)NC(=O)CSc1nc2scc(-c3ccco3)c2c(=O)n1-c1ccccc1 (configuration not stated),x,2013*,17.9,4.5,6.4,x
Clc1ccc(-c2ccc(C=Nc3ccc(N4CCOCC4)cc3)o2)cc1,1899,1771,7.4,6.3,5.5,1639
O=C(c1ccccc1)c1ccc2nc(-c3ccc(NC(=O)c4ccccc4Br)cc3)[nH]c2c1,x,2003*,-0.5,7.8,8.6,x
COc1ccc(NS(=O)(=O)c2ccc(N3CCCC3)c(NC(=S)Nc3cccc(S(=O)(=O)N(C)C)c3)c2)cc1,2504*,1957,-8.0,-2.6,4.1,2049
COc1ccc(C2=NN(c3nc(-c4ccccc4)c(CC(=O)O)s3)C(c3ccco3)C2)cc1 (configuration not stated),2061,1644,0.9,14.2,6.6,2153*

# Assay outcomes (PubChem)
